Shown are actives, neighbours in structure and some others; about 2.9% of the full set was active somewhere.
LMP1 NFkB inh – Epstein-Barr LMP1 NF-kappaB reporter inhibition; LMP1-induced NF-kappaB luciferase reporter cells, luminescence; inhibition, % at 12.5 µM; hit rate 0.69% among 350,000; AID 504558; in the data active means inhibition above about 41%; inconclusive means no clear call, values can overlap the other calls;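 further: 0% = neutral control wells and 100% = reference inhibitor control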
KKLEB cytotox – counter-screen for CF NF-kB inhibitors: cytotoxicity; hit rate 0.36% among 360,000; KKLEB CF airway cells viability, ATPlite luminescence, overnight; stronger effect = lower value; cells stimulated with P. aeruginosa culture filtrate; activity change (cytotoxicity), % at 5 µM;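 active means corrected activity change at or below -50% at 5 µM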
HIF-2a inh – inhibitors of HIF-2a; inhibition, % at 18.8 µM; 786-0 RCC cells HIF-2a reporter, luciferase luminescence, overnight; hit rate 0.72% among 360,000;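 active means inhibition of the luminescence signal of 40% or more relative to plate controls, in a single-dose primary screen at 18.75 µM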
CF NFkB inh – cystic fibrosis NF-kB activation inhibition; KKLEB NF-kB-GFP reporter, PAF-induced, GFP fluorescence overnight; inhibition, % at 5 µM; hit rate 0.86% among 360,000;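 active means at least 50% inhibition at 5 µM, scaled per plate between neutral and stimulator controls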;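 further: PAF is a Pseudomonas aeruginosa culture filtrate used as stimulus; plate controls were PAF-stimulated DMSO wells for no effect and unstimulated DMSO wells for full effect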
Peg3 promoter – inhibitors of Peg3 promoter. hit rate 1.7% among 360,000. inhibition, % at 20 µM. HeLa PEG-Prom luciferase reporter, luminescence, overnight. AID 588405;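 active means inhibition of at least 50% at 20 µM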
Shn3 3UTR inh – reduces Shn3 3'UTR luciferase signal in osteoblasts | Clone20 osteoblast Shn3 3'UTR firefly luciferase, 24 h | inhibition, % at 12.5 µM | hit rate 0.52% among 360,000;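 active means mean inhibition of at least 75% with every replicate also reaching 75%; inconclusive means mean inhibition at least 75% but some replicate below; inactive means mean inhibition below 75%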;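 further: 0% = median of neutral control wells and 100% = pilot-screen positive control compound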
The depositor's hits bear a star; ? = inconclusive; · = no result given.

SMILES	LMP1 NFkB inh	KKLEB cytotox	HIF-2a inh	CF NFkB inh	Peg3 promoter	Shn3 3UTR inh
O=C1/C(=C/c2ccc3c(c2)OCO3)SC(=S)N1CCC(=O)N(CCO)c1ccccc1	4	9	43*	-39	20	-59
COc1ccc(-n2ncc3c(N4CCN(c5cc(C)ccc5C)CC4)ncnc32)cc1	1	-3	2	10	8	30
COC(=O)COc1ccc(S(=O)(=O)N2CCN(c3ccc(OC)cc3)CC2)cc1	-2	-8	8	22	4	-1
CCOc1ccc(/C=C2\SC(=S)N(CCCC(=O)NCCCN3CCOCC3)C2=O)cc1	55*	-12	71*	5	68*	71
CCCc1nc2sc3c(=O)n(N)cnc3c2c2c1CCCC2	0	-4	16	4	-7	-17
Cc1cc(-c2cccnc2)c(C#N)c(SCc2cccc(F)c2)n1	3	-62*	14	54*	12	13
O=Cc1cc(CCC(=O)O)ccc1O	53*	-10	-7	-12	-2	2
CCCNC(=O)Nc1ccc(NC(C)=O)cc1	8	-5	5	6	-4	2
COc1ccc(NC(=O)COC(=O)/C=C/c2ccc(OC)c(S(=O)(=O)N3CCOCC3)c2)cc1	54*	6	8	-8	12	-54
COc1ccc(C(O)c2nc(-c3cccc(C(F)(F)F)c3)cs2)cc1 (centres undefined)	·	8	-10	-33	10	5
CCCCCCCCNC(C)C(O)c1ccc(SC(C)C)cc1 (centres undefined)	-94	-29	22	5	104*	96*
CC(=O)Oc1ccc(N(C(C)=O)S(=O)(=O)c2ccc(C)cc2C)c2ccccc12	-16	-7	21	42	-1	-15
COc1cc(OC)c(NS(=O)(=O)c2c(C(=O)N3CCCCC3)c(C)n(C)c2C)cc1Cl	-3	-1	8	-5	13	-40
COc1ccc(S(=O)(=O)N(C)C[C@@H]2Oc3cc(Br)ccc3S(=O)(=O)N([C@H](C)CO)C[C@@H]2C)cc1	-3	9	-7	-20	54*	16
O=C(Nc1ccc(Cl)c(Cl)c1)Nc1nc(-c2ccccc2)cs1	56*	25	-43	4	-2	41
CCOc1cc(C(=O)OC(C)C(=O)Nc2ccccc2OC)ccc1OCC(=O)N1CCOCC1 (centres undefined)	-4	2	6	0	16	-17
CCN1CCN(CCNC(=O)c2ccc3c(c2)N(Cc2cccc(Cl)c2)C(=O)c2ccccc2S3=O)CC1 (centres undefined)	4	-8	-1	13	4	-15
COc1ccccc1CN(C)C(=O)c1ccc(S(=O)(=O)NCc2ccco2)cc1	-1	17	3	2	8	-2
COc1cc2nc3n(c(=O)c2cc1OC)-c1ncccc1C(=O)NC3Cc1ccccc1 (centres undefined)	2	0	5	-1	1	-23
COc1cccc(NC(=O)N(C)C[C@H]2Oc3ncc(Br)cc3C(=O)N([C@H](C)CO)C[C@H]2C)c1	1	-11	-7	-3	-14	-32
c1ccc(-c2ccc(OCCCNC3CCCC3)cc2)cc1	-58	-10	6	5	74*	-28
CCN1CCN(c2cc(C(C)(C)C)nc3c(-c4ccccc4)c(C)nn23)CC1	4	-1	-8	-7	51*	-10
CCCCn1c(-c2nonc2NC(=O)c2ccccc2Cl)nc2ccccc21	32	-30	-20	37	21	89*
CCn1cnc2cc(NCc3ccc(OC)cc3)ccc21	-21	16	-182	2	-170	-39
Cc1ccc(/C=C/C(=O)NCCCN2CCN(CCCNC(=O)/C=C/c3ccc(C)cc3)CC2)cc1	3	2	-9	-1	-11	0
SMILES	LMP1 NFkB inh	KKLEB cytotox	HIF-2a inh	CF NFkB inh	Peg3 promoter	Shn3 3UTR inh
COc1ccc(/C=C/C(=O)c2ccc(Cl)s2)cc1O	-2	-4	-92	0	-149	-20
COc1ccc(C(=O)NOCc2ccccc2)cc1	48*	-8	-17	29	4	-56
Cc1cnc(NC(=O)COc2ccccc2Cl)s1	66*	-24	25	-3	43	63
Cc1cc(C)c2c(=N)c3ccccc3n(CCCCCCCCn3c4ccccc4c(=N)c4c(C)cc(C)nc43)c2n1	7	8	0	-82	105*	84
CCn1c(SCC(=O)c2cc(OC)ccc2OC)nnc1-c1ccncc1	-13	-5	0	5	70*	4
Nc1ccc(OC(=O)Nc2ccc(O)cc2)cc1	29	1	77*	2	14	14
Cc1ccc2[nH]c3c(c2c1)CCCC3=O	3	-3	-84	-16	-36	·
CN1CCc2c(sc(NC(=O)c3ccc4ccccc4c3)c2C(N)=O)C1	-7	-10	-167	-36	-23	-50
CCOc1ccc(S(=O)(=O)N2CCCCC2)cc1NC(=O)c1c(CC)noc1C	3	28	12	-17	7	13
O=C(c1ccco1)N1CCN(c2ccc(Cl)cc2)CC1	-28	11	-269	-5	-271	-105
Cc1sc2nc(C)n(/N=C/c3ccc(O)cc3O)c(=O)c2c1C	-1	-16	0	18	2	3
Cc1ccc(-c2cc(C(=O)Nc3ccc(S(=O)(=O)Nc4cc(C)on4)cc3)c3ccccc3n2)c(C)c1	4	-9	5	-11	9	-6
O=C1CCC/C=C\C[C@H](CC(=O)N(CCO)Cc2ccccc2)C(=O)N2CCC[C@@H]2CO1	4	10	8	-6	1	7
c1coc(C2=NCCc3ccccc32)c1	-2	6	4	-14	-5	4
C=CCn1c(SCC(=O)Nc2sccc2C(N)=O)nc2sc(CC)cc2c1=O	13	-4	-3	-14	57*	76
O=C1/C(=C/c2cccc(Br)c2)SC(=S)N1CCC(=O)N(CCO)c1ccccc1	-2	12	32	25	56*	-16
O=C(CCc1nnc(-c2ccsc2)o1)N1CCc2c(Cl)cccc2C1	-23	-2	-181	2	-136	-80
O=C(NCCc1ccccn1)c1ccc(OC2CCN(Cc3ccccn3)CC2)cc1	-9	7	-35	8	-11	-18
CC(=O)Oc1ccc(-c2nc3ccccc3c(=O)o2)cc1	-3	12	23	1	77*	5
COc1ccc(NC(=O)c2cc(-c3cc(C)cc(C)c3O)n[nH]2)cc1Cl	-12	-4	-12	33	61*	11
NC(=O)c1ccccc1NC(=O)c1cccc(C(=O)Nc2ccccc2C(N)=O)n1	·	-6	-3	-18	38	21
COc1ccc(C=C2CCC3C(=O)CCCC3(C)C2=O)cc1 (centres undefined)	-13	-22	-230	38	-330	-18
